A number with no mark means an inactive call. Activity calls are given as the source filed them. Cut-off read from the data, not from the text of the source: active = inhibition above about 42%; inactive = the rest.
target: Nuclear receptor subfamily 5 group A member 2 (Homo sapiens) (UniProt O00482); experiment: LRH-1 (NR5A2) inverse agonists, retest, confirmation, cell-based, luminescence (AID 651613); details: cell-based LRH-1 luciferase reporter, inverse agonism; at 3.6 µM; active compounds read high;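 note: HEK293T cells co-transfected with LRH-1 and StAR promoter luciferase reporter; 0% = vehicle wells and 100% = parental cells lacking receptor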
Sequence (O00482 whole entry, looked up): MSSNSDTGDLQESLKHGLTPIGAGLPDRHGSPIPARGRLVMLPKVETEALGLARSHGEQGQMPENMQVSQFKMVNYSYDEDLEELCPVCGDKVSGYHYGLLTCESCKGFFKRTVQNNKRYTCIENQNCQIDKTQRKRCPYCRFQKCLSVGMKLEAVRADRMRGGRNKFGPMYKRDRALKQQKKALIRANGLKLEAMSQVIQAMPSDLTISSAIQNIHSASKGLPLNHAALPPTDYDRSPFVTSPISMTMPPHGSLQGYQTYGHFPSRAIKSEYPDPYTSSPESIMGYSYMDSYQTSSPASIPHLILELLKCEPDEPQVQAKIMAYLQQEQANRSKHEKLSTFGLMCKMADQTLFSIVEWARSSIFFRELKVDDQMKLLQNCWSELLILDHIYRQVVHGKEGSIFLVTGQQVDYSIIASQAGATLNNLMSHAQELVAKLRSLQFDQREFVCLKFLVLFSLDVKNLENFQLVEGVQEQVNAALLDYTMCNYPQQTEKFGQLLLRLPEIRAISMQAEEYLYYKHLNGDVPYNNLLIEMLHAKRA

Compound	inhibition
Cc1cccc(-n2c(CNC(=O)c3ccccc3)nnc2SCC(=O)Nc2nccs2)c1	10.1%
CN(C)CCNc1ccc2nnn3c4ccc(O)cc4c(=O)c1c23	71.1% (active)
Cc1sc2ncnc(NCC3COc4ccccc4O3)c2c1C (configuration not stated)	62% (active)
Cc1nc2ccc(NC(=O)c3cc(S(=O)(=O)N(C)c4ccccc4)ccc3Cl)cc2s1	57.5% (active)
CN(C)CCN1C(=O)c2cccc3cc([N+](=O)[O-])cc(c23)C1=O	96.7% (active)
CCc1c(C)nc2ncnn2c1NCCc1ccc(OC)cc1	53.9% (active)
Cc1c(C(C)C)c(=O)n(-c2ccc(S(=O)(=O)NCc3ccccc3)cc2)n1C	54.3% (active)
O=C(CSc1nnnn1C1CC2CCC1C2)Nc1ccnc2ccccc12 (configuration not stated)	61% (active)
CC1(C)CC(N2CCCC2)=CC(=[N+]2CCCC2)C1	62% (active)
CC1(C)CC(N2CCCC2)=CC(=[N+]2CCCCC2)C1	64.8% (active)
COc1ccc(-c2coc3c(C(=O)NCc4ccc(OC)c(OC)c4)cccc23)c(C)c1	80.8% (active)
COc1ccc(CC(=O)Nc2cccc(S(=O)(=O)N3CCCCCC3)c2)cc1OC	65.6% (active)
Clc1ccc(-c2nnc(CSc3nnc(-c4cccs4)n3Cc3ccccc3)o2)cc1	51.7% (active)
O=C(CSc1nnc(Cn2nnc3ccccc32)o1)N(Cc1ccc(F)cc1)c1ccccc1	63% (active)
CC(C)C(=O)NC(c1ccc(Cl)cc1Cl)c1ccc2cccnc2c1O (configuration not stated)	35.2%
Cc1ccc(S(=O)(=O)CC2CSc3nc4ccccc4n32)cc1 (configuration not stated)	65.3% (active)
O=C(Nc1nonc1NC(=O)c1cccs1)c1cccs1	64.1% (active)
CCN(CC)C1=CC(=[N+]2CCCC2)CC(C)(C)C1	61.9% (active)
CCCOc1ccc(Cc2c(Cl)nc(SC)nc2NC)cc1	54.9% (active)
COc1cccc2c1C(=O)c1c(O)c3c(c(O)c1C2=O)CC(O)(C(C)=O)CC3OC1CC(O)C(O)C(C)O1 (configuration not stated)	50.7% (active)
CCN(CC)S(=O)(=O)c1cc(NC(=O)CNc2cccc(S(=O)(=O)N3CCCC3)c2)ccc1C	61.7% (active)
Fc1ccc(NC(=S)N2CCCN(c3ccc(C(F)(F)F)cn3)CC2)c(F)c1	57.6% (active)

— PubChem BioAssay
